# Test results taken from PubChem BioAssay AID504861 (Broad Institute, 2011).
# Screen size: about 1,200 compounds; about 290 (24%) were called active. Another 3% or so got no clear call; they are omitted.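 The calls were made as follows: active = compounds lowering cell viability signal with fitted half-maximal concentration at most ten times their highest tested concentration; inconclusive = flat fit with 30 to 70% signal loss, or poor fit; inactive = the rest.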 Only a sample is shown. Measured potencies and affinities stand elsewhere.
# Experiment: cytotoxicity in HEK293T cells – cell-based, CellTiter-Glo luminescence, cherry-picks, cytotoxicity control for LMP1 NF-kB inhibitor project, dose response (AID 504861)
# Conditions: HEK293T viability, CellTiter-Glo ATP luminescence, 48 h; series mostly up to 26 µM; activity change, negative = cytotoxicity: at the top concentration
row,Compound,"activity change, negative = cytotoxicity"
1,CC(=O)O[C@]1(C(C)=O)CC[C@H]2[C@@H]3C=C(C)C4=CC(=O)CC[C@@H]4[C@H]3CC[C@@]21C,3.47% (inactive)
2,Cc1ccc(-c2cc(C(=O)N/N=C/C=C/c3ccco3)c3ccccc3n2)cc1C,6.86% (inactive)
3,Cc1ccc(C(=O)NCC(=O)N(C)Cc2cccc(F)c2)s1,9.7% (inactive)
4,Cn1cccc1/C=N/n1c(-c2ccc(Cl)cc2Cl)n[nH]c1=S,20.7% (inactive)
5,O=C(Nc1cccc(C(=O)O)c1)Nc1ccccc1Cl,-4.79% (inactive)
6,CCn1nnc2cc(C(=O)NCCc3ccccc3F)ccc21,4.03% (inactive)
7,O=C(NCCc1cn2ccccc2n1)C1CCCCC1,2.71% (inactive)
8,Cc1ccc(C)c(Cn2c(O)c(N=NC(=S)Nc3ccccc3F)c3ccccc32)c1,4.62% (inactive)
9,N#CC1=C(N)C(C#N)(C#N)C(c2cccnc2)C2CC(c3ccccc3)CC=C12 (stereo not drawn),-9.23% (inactive)
10,Cc1nc(C)n(C(C)CNC(=O)c2ccco2)n1 (stereo not drawn),20.6% (inactive)
11,O=C(O)c1ccccc1Nc1cccc(OCc2ccc3ccccc3n2)c1,2.93% (inactive)
12,CCCC(=O)NCCCc1nc2ccccc2n1C,4.83% (inactive)
13,O=C(O)c1cc(=O)c2c(OCC(O)COc3cccc4oc(C(=O)O)cc(=O)c34)cccc2o1,2.34% (inactive)
14,COc1ccc(-n2c(C)c([N+](=O)[O-])c3ccc(O)c(CN(C)C)c32)cc1,-4.24% (inactive)
15,COc1ccc(Cl)cc1NC(=O)CN(C)S(=O)(=O)c1cccs1,0.878% (inactive)
16,OCCN(CCO)CC(O)COCCC12CC3CC(CC(C3)C1)C2 (stereo not drawn),6.07% (inactive)
17,O=C(Nc1ccc2c(c1)nc1n2CCSC1)c1ccco1,1.58% (inactive)
18,CCn1c(/C=C/c2ccc([N+](=O)[O-])o2)nc2ccccc2c1=O,-4.54% (inactive)
19,Cc1ccc(/C=C/c2nc3ccccc3c(=O)[nH]2)cc1,11.4% (inactive)
20,COc1ccccc1-c1ccccc1C1=CC(=O)CC(C)(C)C1=O,-7.07% (inactive)
21,COc1ccc(/C=C2\N=C(C)OC2=O)cc1[N+](=O)[O-],17% (inactive)
22,Brc1cccc(-c2cnco2)c1,4.42% (inactive)

row,Compound,"activity change, negative = cytotoxicity"
1,O=c1[nH]c(=O)n([C@H]2C[C@H](O)[C@@H](CO)O2)cc1C(F)(F)F,-5.32% (inactive)
2,O=c1c2c(nc3c(-c4cccc(Br)c4)c[nH]n13)CCCC2,5.69% (inactive)
3,CC(C)C(=O)Nc1ccc(C(=O)N/N=C/c2cc(Br)cc(Br)c2O)cc1,4.48% (inactive)
4,Clc1ccc(-c2cn3nc4c(nc3n2)CCCC4)cc1,10.1% (inactive)
5,COc1ccc(NC(=O)C2CCCN(S(=O)(=O)c3cccc4nonc34)C2)c(OC)c1 (stereo not drawn),2% (inactive)
6,CC(=O)Nc1ccc(C=NNc2nnc(NN=Cc3ccc(NC(C)=O)cc3)c3ccccc23)cc1,6.7% (inactive)
7,COc1ccc(N2C(=O)CC(Sc3nnc(-c4ccccc4)o3)C2=O)cc1 (stereo not drawn),4.02% (inactive)
8,Cc1cccc(NC(=O)Nc2c(C)n(C)n(-c3ccccc3)c2=O)c1C,43.7% (inactive)
9,Cc1c(C=O)c2ccccn2c1C(=O)c1ccccc1Cl,5.73% (inactive)
10,Clc1ccc2nc(-c3ccc4c(c3)OCO4)cn2c1,-2.92% (inactive)
11,COC(=O)c1ccc2nc(-c3ccc4c(c3)OCO4)cn2c1,7.59% (inactive)
12,Cc1c(/C(O)=C2/C(=O)C(=O)N(CCN3CCOCC3)C2c2ccccn2)cnn1-c1ccccc1 (stereo not drawn),-7.18% (inactive)
13,CCc1cc(=O)oc2c(CNCc3c(F)cccc3Cl)c(O)ccc12,2.48% (inactive)
14,CS(=O)(=O)c1ccc(Sc2nc3ccccc3s2)c([N+](=O)[O-])c1,-4.39% (inactive)
15,COc1ccccc1C(=O)NC(=O)CSc1nnc(N)s1,-1.07% (inactive)
16,COc1ccc(-c2nc(CS(=O)CC(=O)NCc3ccc(Cl)cc3)c(C)o2)cc1 (stereo not drawn),6.15% (inactive)
17,COc1ccc(S(=O)(=O)NCCc2csc(-c3cccnc3)n2)cc1,1.59% (inactive)
18,Cc1cccc(Cn2cc(SCC(=O)Nc3nccs3)c3ccccc32)c1,8.72% (inactive)
19,O=C1/C(=C/c2cccnc2)SC(=S)N1Cc1ccco1,5.5% (inactive)
20,CCOc1ccc(-c2nc(CSCC(=O)NCc3ccco3)c(C)o2)cc1,4.12% (inactive)
21,CCOC(=O)c1ccc(NC(=S)N2CCSC2c2ccc(OC)cc2)cc1 (stereo not drawn),8.51% (inactive)
22,Cc1ccc(C(=O)NCCc2cccs2)cc1,-6.71% (inactive)

row,Compound,"activity change, negative = cytotoxicity"
1,Cc1ccc(/C=C/C(=O)C2C(=O)c3ccccc3C2=O)cc1,3.89% (inactive)
2,Cc1cc(C)n(C2CCCCC2OC(=O)c2ccccc2F)n1 (stereo not drawn),7.27% (inactive)
3,CNC(=S)Nc1ccc2nc(C)c(C)nc2c1,1.31% (inactive)
4,Cc1cc(=O)[nH]c(N=N/C(=N/Nc2ccccc2C)c2ccccc2)n1,0.611% (inactive)
5,O=C(Nc1ccc(Br)cc1)C1CC(O)CN1C(=O)OCc1ccccc1 (stereo not drawn),6.89% (inactive)
6,O=C(O)CCc1nc(-c2ccc(Cl)cc2)no1,12.4% (inactive)
7,Cn1c(-c2ccccc2)cnc1SCC(=O)N1CCCCC1,3.75% (inactive)
8,O=C(N/N=C/c1cccnc1)c1cc(-c2cccs2)nc2ccccc12,-0.968% (inactive)
9,NC(=O)c1sc2nc3c(c(-c4cccs4)c2c1N)CCCCC3,-1.65% (inactive)
10,O=C(CN1C(=O)c2ccccc2C1=O)NNC1=NS(=O)(=O)c2ccccc21,6.87% (inactive)
11,COc1ccc(-n2nc(C(=O)c3cccs3)cc(-c3nc4ccccc4[nH]3)c2=N)cc1,-3.71% (inactive)
12,O=C(Nc1nnc(N2CCCCCC2)s1)c1cc(-c2ccc(Br)cc2)on1,4.97% (inactive)
13,Cc1ccccc1N(C(=O)c1snc(C(N)=O)c1N)C(C(=O)NC1CCCCC1)c1ccc(O)cc1 (stereo not drawn),1.86% (inactive)
14,Cc1cc(NC(=O)c2ccc3c(c2)OCCO3)no1,7.18% (inactive)
15,CSc1nc2cc3c(cc2n1C(=O)c1ccc(C)cc1)OCCO3,1.34% (inactive)
16,C/C(=N\Nc1ccc(C(F)(F)F)cc1[N+](=O)[O-])C(C)C,0.008% (inactive)
17,Nc1ccccc1SC1CC(=O)N(c2ccccc2Cl)C1=O (stereo not drawn),-4.97% (inactive)
18,Cc1cccc(Nc2nc(Cl)ncc2F)c1C,10.1% (inactive)
19,Cc1ccnc(SCCn2c(N3CCN(c4ccccc4)CC3)nc3c2c(=O)[nH]c(=O)n3C)n1,17.5% (inactive)
20,O=C(NCCCN1CCCCC1)c1ccc2c(c1)NC(=O)c1ccccc1S2,7.92% (inactive)
21,COc1ccc(-c2cc3nc(-c4ccccc4)cc(N4CCCC(O)C4)n3n2)cc1 (stereo not drawn),14.7% (inactive)
22,O=C(N/C(=C/c1ccc(Br)cc1)C(=O)N1CCOCC1)c1ccc(Br)o1,7.11% (inactive)

row,Compound,"activity change, negative = cytotoxicity"
1,COc1cccc(-c2nc(NCc3ccccc3)c3ccccc3n2)c1O,3.06% (inactive)
2,O=C(NCCc1ccccc1)c1ccc2nccnc2c1,1.28% (inactive)
3,O=C(Nc1ccc(Cl)c(Cl)c1)Nc1nc(-c2ccccc2)cs1,0.564% (inactive)
4,CCc1ccccc1N(CC(=O)NCc1ccco1)C(=O)c1snc(C(N)=O)c1N,9.6% (inactive)
5,CCn1c2ccccc2c2cc(NC(=O)c3ccccc3-c3ccccc3C(=O)O)ccc21,8.33% (inactive)
6,CCN(CC)Cc1cc(Nc2ccnc3cc(Cl)ccc23)ccc1O,-8.16% (inactive)
7,O=S(=O)(c1ccc2c(c1)C(=NO)c1cc(S(=O)(=O)N3CCCCC3)ccc1-2)N1CCCCC1,-11.5% (inactive)
8,Nc1nc(N)nc(-c2cc(Cl)ccc2Cl)n1,1.65% (inactive)
9,CCCc1cc(=O)c2c(O)ccc(OC)c2o1,-0.442% (inactive)
10,CC1CCC(NC(=O)CC2Oc3ccccc3NC2=O)CC1 (stereo not drawn),11.5% (inactive)
11,O=S(=O)(c1ccccc1)N1CCN(c2cc(-c3ccccc3)nc3ncnn23)CC1,-3.34% (inactive)
12,COc1ccccc1NC(=O)C(=O)N/N=C(\C)CC(=O)Nc1ccccc1C(F)(F)F,3.35% (inactive)
13,Cn1cccc1CC(=O)NNC(=S)Nc1ccccc1Cl,5.13% (inactive)
14,CC(C)(C)n1nc(-c2ccc(F)cc2)c2c(N)ncnc21,1.55% (inactive)
15,CCc1nnc(NC(=O)c2cc(S(=O)(=O)N3CCN(CC)CC3)ccc2Cl)s1,29% (inactive)
16,COc1ccc(CCC(=O)Nc2ccc(C)c([N+](=O)[O-])c2)cc1,-8.9% (inactive)
17,CN(C)S(=O)(=O)c1cccc(NC(=O)c2n[nH]c(=O)c3ccccc23)c1,12.4% (inactive)
18,CCc1ccc(-c2nnn(CCC(=O)OC)n2)cc1,11.4% (inactive)
19,Cc1ccc(C(=O)Nc2cccc(C(=O)N/N=C/c3ccccc3F)c2)cc1,2.62% (inactive)
20,Oc1cccc(/C=N/NC(=S)NCCN2CCOCC2)c1O,-11% (inactive)
21,COc1ccccc1C1(CC(=O)O)CCOC(C)(C)C1 (stereo not drawn),10.4% (inactive)
22,CCCN1C(=O)C2(SC(NC(C)=O)=NN2C(C)=O)c2cc(C)cc(C)c21 (stereo not drawn),5.8% (inactive)

row,Compound,"activity change, negative = cytotoxicity"
1,COc1ccc(OC)c2c1sc(=NC(=O)c1ccco1)n2C,4.28% (inactive)
2,Cc1ccc(NC(=S)Nc2cccc(S(=O)(=O)Nc3c(C)n(C)n(-c4ccccc4)c3=O)c2)cc1,9.45% (inactive)
3,Cc1ccc(C)c(S(=O)(=O)N2CCN(C(=O)c3ccc(C)s3)CC2)c1,-9.08% (inactive)
4,O=C(Cn1ccc(C(F)(F)F)n1)Nc1cccc(S(=O)(=O)N2CCCCC2)c1,3.77% (inactive)
5,Cc1ccc(S(=O)(=O)N[C@H](C(=O)N2CCC(C(=O)N[C@@H](CC(=O)O)C(=O)O)CC2)C(C)C)cc1,-4.38% (inactive)
6,C=CCn1c(C)c(C(C)=O)c(N2CCN(C(c3ccccc3)c3ccccc3)CC2)nc1=S,-5.9% (inactive)
7,COC(=O)c1ccc(COc2ccccc2/C=C/C(=O)c2ccc(OCC(=O)O)cc2)cc1,5.12% (inactive)
8,COc1ccccc1OCc1ccc(C(=O)c2ccccc2)cc1,10.3% (inactive)
9,COc1cccc(C(=O)N2CCN(c3nc4cc(C)cc(C)c4cc3C#N)CC2)c1,8.25% (inactive)
10,Cc1ccc(N2CCN(C3=NC(=O)/C(=C\c4cn[nH]c4-c4ccccc4)S3)CC2)cc1,4.77% (inactive)
11,Cc1cnc(NC(=O)c2ccc(OCC3CCCO3)cc2)s1 (stereo not drawn),-1.67% (inactive)
12,O=C(CSc1nnc(NC(=O)c2ccc3c(c2)OCO3)s1)NCc1ccco1,0.231% (inactive)
13,COc1ccc(C(=O)N(CN2CCCC2=O)c2cc(C)on2)cc1OC,-6.13% (inactive)
14,COc1ccc(/C=C\C(=O)NCc2ccc3c(c2)cc(C)n3C)cc1OC,3.26% (inactive)
15,O=C(C[n+]1ccccc1)N/N=C/c1ccc(O)cc1,2.54% (inactive)
16,CCCCNC(=S)Nc1ccc([N+](=O)[O-])cc1,-12.9% (inactive)
17,O=C(CCN1CCC(c2ccccc2)C1)c1ccc2c(c1)OCCO2 (stereo not drawn),-1.97% (inactive)
18,CC(=O)Nc1ccc(OCCCNC(=O)c2c(-c3ccccc3)noc2C)cc1,-1.68% (inactive)
19,CC(C)c1ccc(OCc2cccc(C(=O)N/N=C/c3cccnc3)c2)cc1,1.92% (inactive)
20,O=C(CCc1ccccc1Cl)N1CCN(S(=O)(=O)c2ccccc2)CC1,5.52% (inactive)
